rRNA inh HTS: inhibits bacterial ribosomal RNA function over humanized ribosomes. GFP signal change (wild-type ribosome), % (no concentration beside the values). 350,000 tested, 1.6% active. E. coli WT GFP vs humanized-ribosome RFP mutants, fluorescence, 24 h; stronger effect = lower value; DMSO median 0, no signal -100. AID 720706;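 active = significant combined selectivity score with lowered wild-type GFP, culture density cut under 30%, mutant RFP and density less affected; inactive = any of these conditions unmet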
esBAF inh: SWI/SNF esBAF complex inhibition; reporter increase, % at 12.5 µM; mouse ES cells, Bmi1-luciferase knock-in reporter, 24 h; 100% = twice the neutral-well signal; 350,000 tested, 2% active; in the data active = activation above about 40%;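 note: 0% = median of the plate's neutral control wells and 100% = double that signal; a rise in the Bmi1 reporter signal indicates esBAF inhibition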
MITF act: activators of MITF-driven TRPM1 promoter activity in SK-MEL-5 cells; SK-MEL-5 TRPM1-promoter luciferase, 24 h; % of positive control, neutral wells = 0; activation, % at 12.5 µM; 300,000 tested, 0.75% active; AID 588334;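 active = mean activation of at least 80% with every replicate also reaching 80%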;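 note: 0% = neutral control wells and 100% = parthenolide positive control wells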
MLL AF4-AF9 inh: blocks AF4 peptide binding to human AF9 | P42568 | inhibition, % at 10 µM | AlphaScreen, biotin-AF4 peptide binding to FLAG-AF9 | AID 651704 | 350,000 tested, 0.47% active;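 active = every replicate reaching a set inhibition limit, whatever the replicate mean, cut at about 25% in these data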;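 note: 0% = plate neutral control median and 100% = total signal loss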
Target sequence (P42568 whole entry, looked up): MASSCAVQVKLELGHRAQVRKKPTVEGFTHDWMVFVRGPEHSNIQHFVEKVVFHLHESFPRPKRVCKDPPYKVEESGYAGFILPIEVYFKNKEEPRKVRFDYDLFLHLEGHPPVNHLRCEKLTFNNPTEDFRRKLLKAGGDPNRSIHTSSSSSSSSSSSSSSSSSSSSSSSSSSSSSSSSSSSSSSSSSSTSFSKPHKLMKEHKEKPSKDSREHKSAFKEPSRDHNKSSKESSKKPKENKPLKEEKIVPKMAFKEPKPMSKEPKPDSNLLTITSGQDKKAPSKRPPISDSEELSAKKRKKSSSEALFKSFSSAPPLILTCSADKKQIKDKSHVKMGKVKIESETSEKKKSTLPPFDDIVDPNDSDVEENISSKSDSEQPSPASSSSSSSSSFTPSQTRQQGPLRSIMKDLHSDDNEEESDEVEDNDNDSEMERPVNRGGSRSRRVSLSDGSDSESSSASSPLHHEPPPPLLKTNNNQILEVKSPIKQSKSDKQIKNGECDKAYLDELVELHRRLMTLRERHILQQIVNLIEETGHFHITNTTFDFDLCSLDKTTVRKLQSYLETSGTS
Wnt bcat act: activates Wnt/beta-catenin signaling in a reporter cell assay; activator, plate reader; activation, % at 9.35 µM; 300,000 tested, 1.2% active; AID 743398; in the data active = activation above about 30%, passing the limit was not always enough;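 note: 0% = neutral control wells and 100% = positive control wells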
Numbers without * were called inactive; ? = inconclusive; · = not tested or not shown. In the library only some 3.7% were active in any assay of this set; here they are far more common.

SMILES	rRNA inh HTS	esBAF inh	MITF act	MLL AF4-AF9 inh	Wnt bcat act
Cn1cccc1/C=N/NC(=O)c1cc(-c2cccs2)nc2ccccc12	7	-1	-29	32*	·
O=[N+]([O-])c1ccc(O)c(C(C#Cc2ccccc2)N2CCOCC2)c1 (stereo not drawn)	-32*	·	5	-14	29
Cc1ccc(NS(=O)(=O)c2ccc3c(c2)oc(=O)n3C)cc1	13	-2	·	3	0
O=C(/C=C/c1ccccc1[N+](=O)[O-])NCc1ccc(Cl)cc1	2	·	0	-2	-6
C=CCOc1cccc(/C=C/c2nc3ccccc3c(=O)[nH]2)c1	11	-3	82*	3	12
c1ccc(NCC2OCc3ccccc3CO2)cc1	·	·	27	·	·
Cc1cccc(CC(C)NC(=O)c2cc(COc3ccc(F)cc3F)on2)n1 (stereo not drawn)	-4	42*	15	0	8
CC(=O)c1ccccc1NC(=O)c1ccc(N2CCCC2=O)cc1	0	?	60	2	20
O=C(Nc1nc2ccc(Cl)cc2s1)c1ccco1	·	·	14	·	?
O=C(CSc1nnnn1Cc1ccccc1)c1ccccc1F	-28	·	2	-1	4
Cc1nn(CC(=O)N(C)C)c(C)c1S(=O)(=O)N1CCOCC1	4	1	-5	-1	0
CC(C)NC(=O)Nc1ccc2c(c1)C(=O)N([C@H](C)CO)C[C@@H](C)[C@@H](CN(C)S(=O)(=O)c1ccccc1)OCCCC[C@@H](C)O2	-1	2	·	4	·
COc1ccc2nc(C)cc(NCCN3CCOCC3)c2c1	8	0	18	2	-2
NC(=O)c1ccccc1OCC(=O)Nc1ccc(Cl)c(Cl)c1	-31	·	64	2	40*
C(=N\NCc1ccccc1)/c1ccc2nccnc2c1	6	·	·	0	29
CCc1nnc(NC(=O)c2ccncc2)s1	·	3	-4	·	·
COC(=O)CC1(c2ccc(OC)cc2)C(=O)c2ccccc2C1=O	-26*	-51	-4	2	6
Cc1noc(C)c1NC(=O)Nc1cccc2c1O[C@H](CN(C)C(=O)Nc1ccc3c(c1)OCO3)[C@H](C)CN([C@@H](C)CO)C2=O	0	3	·	0	·
COc1cc(NC(=O)COC(=O)/C=C/c2ccc(O)c(OC)c2)cc(OC)c1	-29*	·	-6	-1	-2
CCC(C)(C)C(=O)Nc1nnc(CCc2ccccc2)s1	-22	62*	61	3	15
c1ccc(SCc2nc(-c3ccncc3)no2)cc1	-5	15	91*	-7	26
Cc1ccc(C)c(NC(=S)N/N=C2\CCc3ccccc32)c1	-24*	5	4	7	2
Cc1ccc(OCCOc2ccc(Br)cc2)c([N+](=O)[O-])n1	·	65*	123*	-5	13
CC(C)C#Cc1ccc([C@H]2[C@@H](C#N)N(C(=O)C3CCOCC3)[C@H]2CO)cc1	2	6	·	-1	·
CCOC(=O)NC(=O)CSc1nc2ccc(OCC)cc2[nH]1	·	·	-9	·	-2
SMILES	rRNA inh HTS	esBAF inh	MITF act	MLL AF4-AF9 inh	Wnt bcat act
Clc1ccccc1OCCn1cnc2ccccc21	·	51*	60	·	·
O=C(Nc1ccc2ccccc2c1)c1ccc(Cl)cc1Cl	-1	-17	70	-3	39*
C/C(=N\NC(=O)c1cccc(S(=O)(=O)Nc2cccc(Cl)c2)c1)c1cccs1	-47	-3	3	0	-4
N#Cc1cc2c(nc1SCc1ccncc1)CCC2	-3	44*	36	2	19
Cc1csc(NC(=O)c2cc(-c3ccncc3)nc3ccccc23)n1	0	·	-13	6	-1
Cc1ccsc1/C=N\NC(=O)c1cc(C(C)(C)C)[nH]n1	-9	·	54	3	25
COc1ccc(OC)c(NC(=O)C2C(C(=O)O)C3(Cl)C(Cl)=C(Cl)C2(Cl)C3(Cl)Cl)c1 (stereo not drawn)	-19*	·	2	2	-2
COc1cc2sc(NC(=O)c3ccco3)nc2cc1Cl	9	52*	63	-1	?
CCCC1CCC(=NNC(=O)CNc2ccc(OC)cc2)CC1 (stereo not drawn)	9	·	-4	3	-1
CCN(CC)CCOC(=O)CCc1cccc2ccccc12	·	4	·	·	·
CC(=O)N1CC(C)Sc2ccc(S(=O)(=O)NCc3ccc(F)cc3)cc21 (stereo not drawn)	-26*	-2	15	2	-5
C[C@@H]1CN([C@H](C)CO)C(=O)c2cccc(NS(=O)(=O)c3cn(C)cn3)c2O[C@@H]1CN(C)C	0	6	·	1	·
COC(=O)c1ccc(NC(=O)Cc2ccccc2)cc1	·	·	·	·	39*
CCn1c(SCC(=O)c2ccc(O)c(O)c2)nnc1-c1ccccc1OC	·	23	-4	·	·
OCCn1cnc2c(SCc3ccccc3)ncnc21	-4	35	33	2	3
CCC(=O)Nc1ccc2c(c1)C(=O)N(C)C[C@@H](OC)[C@@H](C)CN(Cc1ccncc1)[C@@H](C)CO2	1	-3	·	-4	·
NC(=O)Cc1ccc(C(=O)c2ccc(Cl)cc2)s1	-24*	17	8	0	20
c1ccc(C2=Nc3c(ccc4ccccc34)C(c3ccncc3)=NN2)cc1	·	·	-31	34*	1
COc1ccc(CNC(=O)CN(CCC(C)C)S(=O)(=O)c2ccc3c(c2)OCCO3)cc1	-19	·	11	1	-4
O=C(COc1ccccc1Cl)Nc1ccc2c(c1)OCCO2	·	49*	54	·	·
N#C/C(=C\c1ccc(OCc2ccccc2)cc1)C(N)=O	-1	·	63	1	41*
CCCC(=O)Nc1ccc2oc(-c3cccnc3)nc2c1	·	·	51	·	37*
COCCn1c(C)cc(C(=O)CSc2cc(C)c3ccccc3n2)c1C	·	7	15	·	·
CC[C@@H](NC(=O)[C@@H](Cc1ccccc1)NC(=O)CC[C@H]1O[C@@H](n2ccc(=O)[nH]c2=O)[C@H](O)[C@@H]1O)c1ccccc1	-8.9*	1	·	-1	0
O=c1c2ccccc2oc2ccc(NCCCn3ccnc3)cc12	1	-59	43	3	34*
Cc1ccsc1/C=N/Nc1nc2ccccc2s1	-2	·	39	11	61*
O=C(NCCc1c[nH]c2ccccc12)c1cnccn1	·	·	-8	1	1
Cc1ccc(-c2csc(CC(N)=O)n2)cc1	4	9	-2	-2	4
O=C(Nc1ccccc1F)Nc1ccccc1N1CCCCC1	-31*	5	0	-1	47*
